C diff HTS: inhibitors of Clostridium difficile growth; growth activity, negative = inhibition, % at 16 µg/mL (by protocol); Clostridium difficile clinical isolate growth, OD600, 24 h; hits give low values; 86,000 tested, 0.25% active;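 active = mean growth activity at or below -80% and every replicate also at or below -80%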;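 note: 0% = DMSO wells and -100% = levofloxacin 16 µg/mL wells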
Pf Dd2 inh: blocks growth of Plasmodium falciparum Dd2 parasites | P. falciparum Dd2 growth, SYBR Green, 72 h; hits give low values | 94,000 tested, 2.3% active | activity change, % at 10 µM; in the data active = activity change below about -80%
Tcruzi prolif: blocks T. cruzi growth in NIH3T3 culture; T. cruzi beta-gal in NIH3T3, GalScreen luminescence, 90 h; inhibition, % at 8.34 µM; 77,000 tested, 5.9% active; AID 624255;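 active = mean inhibition above about 93%, with at least 55% of replicates each passing it, limit read from the data, passing the limit was not always enough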
The depositor's hits bear a star; ! = a repeat was not active. Only some compounds are listed: those with a hit (about 6.8% of all), similar ones and a draw of the others.

What do the screens show for `C[C@H](CO)N1C[C@H](C)[C@H](CN(C)C(=O)Nc2ccccc2)OCCCC[C@H](C)Oc2ccc(NC(=O)Nc3ccccc3)cc2C1=O`?
C diff HTS: -5; Pf Dd2 inh: -12; Tcruzi prolif: 67

What do the screens show for `COc1ccc(-c2ccc([C@@H]3[C@H](C#N)N(C(=O)c4cccnc4)[C@H]3CO)cc2)cc1`?
C diff HTS: -3; Pf Dd2 inh: 10; Tcruzi prolif: 17

How did Cc1ccccc1-c1ccc([C@H]2[C@@H](CO)N3C(=O)CN(C(=O)c4ccccn4)C[C@@H]23)cc1 do in these assays?
C diff HTS: -7; Pf Dd2 inh: 2

Results for O=C(Nc1ccccc1)N1CCCCN2[C@H](CO)[C@H](c3ccc(C#Cc4cccnc4)cc3)[C@@H]2C1 ?
C diff HTS: -10; Pf Dd2 inh: -88*; Tcruzi prolif: 85

How did O=C(C[C@@H]1C[C@H]2c3cc(NC(=O)Nc4ccccc4)ccc3O[C@H]2[C@@H](CO)O1)NCc1ccccc1 do in these assays?
C diff HTS: -1; Pf Dd2 inh: -36; Tcruzi prolif: 47

How did CO[C@@H]1CN(C)C(=O)c2ccc(NC(=O)c3nc4ccccc4s3)cc2OC[C@H](C)N(Cc2cncnc2)C[C@H]1C do in these assays?
Pf Dd2 inh: -44

How did C[C@H](CO)N1C[C@H](C)[C@@H](CN(C)Cc2ccc(C(F)(F)F)cc2)Oc2ccc(NS(=O)(=O)c3ccccc3)cc2C1=O do in these assays?
C diff HTS: -6; Pf Dd2 inh: -1; Tcruzi prolif: 85

Results for CN(C)CC(=O)N1C[C@@H]2N[C@H](C1)C2c1ccc(/C=C/c2ccccc2)cc1 (stereo partly specified) ?
C diff HTS: 9; Pf Dd2 inh: -91*!

How did C[C@H]1CCCCO[C@@H](CN(C)C(=O)CCCN(C)C)[C@@H](C)CN([C@@H](C)CO)C(=O)c2cc(NC(=O)C3CCCCC3)ccc2O1 do in these assays?
C diff HTS: 0; Pf Dd2 inh: 4; Tcruzi prolif: -33

How did COc1cccc(-c2ccc([C@H]3[C@@H](C#N)N(C(=O)c4ccccn4)[C@@H]3CO)cc2)c1 do in these assays?
C diff HTS: -1; Pf Dd2 inh: -23; Tcruzi prolif: 81

Results for COc1ccc(-c2cnc3c(c2)C(=O)N([C@@H](C)CO)C[C@H](C)[C@H](CN(C)C(=O)CN(C)C)O3)cc1 ?
C diff HTS: -2; Pf Dd2 inh: 26; Tcruzi prolif: 49

How did Cc1noc(C)c1S(=O)(=O)N(C)C[C@@H]1Oc2ccc(NC(=O)Cn3cnnn3)cc2CC(=O)N([C@H](C)CO)C[C@H]1C do in these assays?
C diff HTS: 3; Pf Dd2 inh: 10; Tcruzi prolif: 24

How did C[C@@H]1CCCCO[C@H](CN(C)Cc2ccc(C(F)(F)F)cc2)[C@H](C)CN([C@@H](C)CO)C(=O)c2cc(NC(=O)c3ccncc3)ccc2O1 do in these assays?
C diff HTS: -4; Pf Dd2 inh: -21; Tcruzi prolif: 90

What do the screens show for `COc1cccc(C(=O)Nc2ccc3c(c2)C(=O)N(C)C[C@H](OC)[C@@H](C)CN(CCc2ccccc2)[C@@H](C)CO3)c1`?
Pf Dd2 inh: -74; Tcruzi prolif: 91

How did COc1ccc(S(=O)(=O)N(C)C[C@H]2Oc3ncc(-c4ccncc4)cc3C(=O)N([C@H](C)CO)C[C@H]2C)cc1 do in these assays?
C diff HTS: 2; Pf Dd2 inh: 18; Tcruzi prolif: 22

Results for C[C@@H]1CCCCO[C@@H](CN(C)Cc2ccc(C(=O)Nc3ccccc3N)cc2)[C@@H](C)CN([C@H](C)CO)C(=O)c2cc(NS(=O)(=O)c3ccccc3)ccc2O1 ?
C diff HTS: 3; Pf Dd2 inh: -81*

What do the screens show for `C[C@@H]1CCCCO[C@@H](CN(C)C(=O)Nc2ccc3c(c2)OCO3)[C@@H](C)CN([C@@H](C)CO)C(=O)c2cc(NC(=O)Nc3ccc(F)cc3)ccc2O1`?
C diff HTS: -1; Pf Dd2 inh: -83*; Tcruzi prolif: 25

How did CO[C@@H]1CN(C)C(=O)c2cc(NC(=O)Nc3ccc(Cl)c(Cl)c3)ccc2OC[C@@H](C)NC[C@@H]1C do in these assays?
C diff HTS: -97*; Pf Dd2 inh: -86*; Tcruzi prolif: -58

Results for N#Cc1ccc(-c2ccc([C@H]3[C@@H](CO)N4C(=O)CN(C(=O)Cc5ccccc5)C[C@@H]34)cc2)cc1 ?
C diff HTS: -1; Pf Dd2 inh: -85*

Results for O=C(c1ccc(F)cc1)N1CC(=O)N2[C@H](C1)[C@@H](c1ccc(-c3cccnc3)cc1)[C@@H]2CO ?
C diff HTS: 0; Pf Dd2 inh: -89*

Results for C[C@@H]1CCCCO[C@H](CN(C)C(=O)CCC(F)(F)F)[C@@H](C)CN([C@H](C)CO)C(=O)c2cc(NC(=O)Nc3ccc4c(c3)OCO4)ccc2O1 ?
C diff HTS: 0; Pf Dd2 inh: -83*; Tcruzi prolif: 88

How did C[C@@H]1CN([C@H](C)CO)S(=O)(=O)c2ccc(C#CCN(C)C)cc2O[C@H]1CN(C)C(=O)c1ccccc1F do in these assays?
C diff HTS: -4; Pf Dd2 inh: -43; Tcruzi prolif: 93

What do the screens show for `C[C@H]1CCCCO[C@H](CN(C)CC2CC2)[C@@H](C)CN([C@@H](C)CO)C(=O)c2cc(NC(=O)Nc3ccc(C(F)(F)F)cc3)ccc2O1`?
C diff HTS: 0; Pf Dd2 inh: -85*; Tcruzi prolif: 50

What do the screens show for `Cc1noc(C)c1NC(=O)Nc1ccc2c(c1)C(=O)N([C@H](C)CO)C[C@@H](C)[C@H](CN(C)S(=O)(=O)c1cn(C)cn1)OCCCC[C@H](C)O2`?
C diff HTS: -9; Pf Dd2 inh: 27; Tcruzi prolif: 11

What do the screens show for `CNC[C@@H]1Oc2cc(C#Cc3cccc(OC)c3)ccc2S(=O)(=O)N([C@@H](C)CO)C[C@@H]1C`?
C diff HTS: 14; Pf Dd2 inh: -69

Results for CCCN1C[C@@H](C)[C@@H](OC)CN(C)C(=O)c2cc(NC(=O)C3CCOCC3)ccc2OC[C@H]1C ?
Pf Dd2 inh: 15; Tcruzi prolif: -8

Results for C[C@@H]1CCCCO[C@H](CN(C)S(C)(=O)=O)[C@@H](C)CN([C@@H](C)CO)C(=O)c2cc(NS(C)(=O)=O)ccc2O1 ?
C diff HTS: -2; Pf Dd2 inh: 29; Tcruzi prolif: 24

How did COc1ccccc1S(=O)(=O)N(C)C[C@H]1OCc2cn(nn2)CCCC(=O)N([C@@H](C)CO)C[C@@H]1C do in these assays?
Pf Dd2 inh: -89*; Tcruzi prolif: -11

Results for C[C@H]1CN([C@@H](C)CO)S(=O)(=O)c2ccc(C3=CCCC3)cc2O[C@@H]1CN(C)C(=O)C1CCOCC1 ?
C diff HTS: -2; Pf Dd2 inh: -42; Tcruzi prolif: 55

Results for O=C(Nc1ccc2c(c1)OCO2)N1C[C@@H]2N[C@H](C1)C2c1ccc(C=Cc2ccccc2)cc1 (stereo partly specified) ?
C diff HTS: -99*!; Pf Dd2 inh: -74

What do the screens show for `O=C(C[C@H]1CC[C@H](NS(=O)(=O)c2ccccc2)[C@H](CO)O1)NCc1ccc(Cl)c(Cl)c1`?
C diff HTS: -8; Pf Dd2 inh: -13; Tcruzi prolif: -1

How did O=C(Nc1cccc(F)c1)N[C@H]1CC[C@@H](CCNS(=O)(=O)c2cccc(Cl)c2)O[C@H]1CO do in these assays?
Pf Dd2 inh: -26; Tcruzi prolif: 70

Results for COc1cccc(C#Cc2ccc([C@H]3[C@@H](CO)N4C(=O)CN(C(=O)Cc5ccccc5)C[C@H]34)cc2)c1 ?
C diff HTS: 2; Pf Dd2 inh: -94*

Results for COc1cccc(NC(=O)C[C@H]2CC[C@@H]3[C@@H](COc4ccc(NC(=O)C5CCCC5)cc4C(=O)N3C)O2)c1 ?
C diff HTS: -4; Pf Dd2 inh: -31

Compound activity from PubChem.
